Screening data as filed in PubChem.
Tau fluor counter: counter-screen for tau fibril formation inhibitors | Potency, µM (top dose mostly 57.7 µM), for inactives: at the highest dose activity change, negative = decrease | 280,000 tested, 0.93% active | AID 1463 | tau K18 P301L Alexa594 fluorescence, heparin fibrillization; note: potency is the fitted concentration of half-maximal effect; nearly all actives have a fitted effect of over 55% in size
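Human K18 P301L tau (15 uM unlabeled plus 0.24 uM Alexa 594-labeled, final) in 100 mM sodium acetate pH 7 was mixed with compound and 20 uM heparin and incubated 6 hr at 37 C.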
Tau ThT inhib: blocks human tau fibril formation measured by thioflavin T; P10636; recombinant tau K18 P301L (four-repeat tau fragment), heparin-induced fibrillization, ThT fluorescence; Potency, µM (series often up to 57.4 µM), inactives show at the highest dose activity, negative = inhibition, most hits filed as inhibitors; 270,000 tested, 2.1% active; AID 1460; note: potency is the fitted concentration of half-maximal effect; nearly all actives have a fitted effect of over 55% in size
Target sequence (P10636 561-689 P618L limits assumed): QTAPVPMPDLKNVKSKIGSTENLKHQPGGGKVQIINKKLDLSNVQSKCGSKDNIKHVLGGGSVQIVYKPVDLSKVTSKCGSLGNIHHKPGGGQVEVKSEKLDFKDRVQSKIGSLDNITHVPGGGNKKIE
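Heparin-induced (20 uM) aggregation of recombinant human K18 P301L tau, 15 uM unlabeled with 0.24 uM labeled, pH 7 acetate buffer, 6 hr at 37 C with compound. Fibrils quantified by 30 uM ThT fluorescence after 1 hr ambient incubation.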
Coupling enz: inhibits coupling enzyme system, counter-screen for aldolase hits. coupling enzyme system counterscreen, AmpLite Red fluorescence. 290,000 tested, 0.67% active. AID 2472. activity change, negative = inhibition, % at 58.2 µM, hits read low; in the data active = activity change below about -30%
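Activity here indicates interference with the coupling reaction, not aldolase inhibition. Compounds at 57.5 uM final met coupling enzymes for 10 min at RT; substrate and AmpLite Red detection followed, with a 525/598 nm fluorescence read after 20 min.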
USP1-UAF1 inh: blocks the human USP1/UAF1 deubiquitinase complex; O94782; recombinant USP1/UAF1, Ub-Rhodamine cleavage fluorescence; Potency, µM (titrated, usually from 57.1 µM), for inactives: at the top dose activity change, negative = inhibition, actives largely listed as inhibitors; 390,000 tested, 0.23% active; AID 743255; note: potency is the fitted concentration of half-maximal effect; nearly all actives have a fitted effect of over 60% in size
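In this screen, compounds sit with the deubiquitinase complex (1nM) for 15 min at room temperature before Ub-Rho is added at 150nM final. Fluorescence rise is then followed for 6 reads every 60 seconds.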
Tau FP inhib: blocks human tau fibril formation measured by polarization | P10636 | K18 P301L tau heparin fibrillization, Alexa594 FP, 6 h | Potency, µM (series often up to 57.7 µM), for inactives: at the top dose activity, negative = inhibition, hits mostly inhibitors | 280,000 tested, 0.39% active; note: potency is the fitted concentration of half-maximal effect; nearly all actives have a fitted effect of over 55% in size
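Compound effects on tau fibrillization are measured by Alexa 594 fluorescence polarization (ex 555, em 632 nm). K18 P301L tau is used at 15 uM with 0.24 uM labeled tracer, and 20 uM heparin induces aggregation over 6 hr at 37 C.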
Active calls of the source: *; ? = inconclusive; . = no result given; [ ] = dose if it differs, or a comment. This is a sample that favours compounds with a hit; in the whole collection about 2.3% have one here. Unless noted, calls come from the whole dose curve; as a rule, active = well fitted curve in the direction sought with a large enough effect; inconclusive = small, poorly fitted or top-dose-only effect, or another doubt; inactive = no such curve, though single readings can be large; an effect the other way counts as inactive or inconclusive. % is set by controls: 0 for no effect and ±100 for the full control effect.

SMILES	Tau fluor counter	Tau ThT inhib	Coupling enz	USP1-UAF1 inh	Tau FP inhib
CCOc1ccc(-n2c(/C=C/c3ccccc3)nc3ccccc3c2=O)cc1	-3.8%	-0.2%	.	-30.7%	?
c1ccc(C[n+]2ccccc2)cc1	.	.	.	4.6%	.
CCN(CC)c1ncnc2c1ncn2[C@@H]1O[C@@H](COP(=O)(O)OP(=O)(O)C(Br)(Br)P(=O)(O)O)[C@H](O)[C@H]1O	0.1%	0.9%	5.9	.	2.5%
COc1cc2c(cc1O)[C@@H]1Cc3ccc(OC)c(O)c3CN1CC2	.	.	.	14.1µM*	.
ClCCN(CCCl)c1ccc(C=Cc2ccncn2)cc1	.	.	.	25.1µM*	.
CN(C)S(=O)(=O)c1ccc(C(=O)NCCSc2c(-c3ccccc3)[nH]c3ccccc23)cc1	3.98µM*[quencher]	-4.6%	.	-20.9%	-10.2%
CCOc1ccc(N2C(=O)NC(=O)/C(=C\c3ccccc3[N+](=O)[O-])C2=O)cc1	-15.8%	?	8.0	-6.8%	-7.2%
C#CCN1C(C)=C(C(=O)CCO)[C@@H](c2cccc(-n3oo3)c2)C(C(=O)OC)=C1C	-27.8%	-19.4%	-0.7	.	-2.5%
O=C1C=C2C(=CCOC2O)O1 (centres undefined)	-19.1%	2.24µM*	0.1	.	2µM*
COC(=O)C1C(O)C(C)C(O)C(C)/C=C\C=C(/C)C(=O)Nc2c(C)c(OC(C)=O)c3c(c2O)C(=O)C(C)=C2OCOC(=C23)/C(C)=C/C(C)(O)C(O)C(C)C1O (centres undefined)	?	31.6µM*	-30.3*	?	?
CC(C)=CCCC1(C)C=Cc2c(O)c3c(c(CC=C(C)C)c2O1)OC12C(=CC4CC1C(C)(C)OC2(C/C=C(/C)C(=O)O)C4O)C3=O (centres undefined)	-25.2%	17.8µM*	2.6	.	?
c1ccc(N2CC3(CCNCC3)C2)nc1	.	.	1.3	.	.
CN1CCc2nc3sc(C#N)c(N)c3c(-c3cccs3)c2C1	?	28.2µM*	-0.9	-9.5%	?
Cn1c(=O)oc2cc(S(=O)(=O)N3CCCC(C(=O)NCc4ccccc4Cl)C3)ccc21 (centres undefined)	2.0%	1.6%	.	-14.9%	?
O=C(N=Nc1c(O)[nH]c(=O)[nH]c1=O)C1COc2ccccc2O1 (centres undefined)	-10.9%	28.2µM*	-29.3	?	?
COc1ccccc1CNC(=O)CCC1N=C2c3ccccc3N=C(SCc3cccc(Cl)c3)N2C1=O (centres undefined)	9.2%	-3.3%	.	?	-6.3%
CN1C(=O)C(Cc2ccc(OCc3ccccc3)cc2)C(=O)N(C)C1=O	.	.	14.9	-20.9%	.
COCCCn1c(N)c(C(=O)NCc2ccco2)c2nc3ccccc3nc21	?	?	-35.0*	?	-14.1%
O=c1[nH]c(=O)n(CCC2=CCCCC2)c(O)c1/C=N/Nc1cccc2ccccc12	?	17.8µM*	-16.5	-24.1%	?
Cc1cccc(-n2c(O)c(/C=C3/C(c4ccccc4)=Nc4ccccc43)c(=O)[nH]c2=O)c1	-19.3%	?	5.7	?	1.2%
CC12C=CC(=O)C=C1CCC1C2=CCC2(C)C1CC[C@@H]2C(=O)CN1CCN(c2cc(N3CCCC3)nc(N3CCCC3)n2)CC1 (some centres undefined)	-13.4%	7.08µM*	-37.7*	.	?
Cc1oc(-c2ccc(Cl)cc2)nc1CN1CCC(C(=O)NCCCN2CCN(c3cccc(Cl)c3)CC2)CC1	-6.4%	?	.	-22.5%	-8.7%
COC(=O)C[C@@](O)(CCC(C)(C)O)C(=O)O[C@@H]1C(OC)=C[C@]23CCCN2CCc2cc4c(cc2[C@@H]13)OCO4	.	.	2.1	.	.
CCCCn1c(NS(=O)(=O)c2ccc(C)cc2)c(C(=O)OCC)c2nc3ccccc3nc21	3.5%	-7.8%	-18.8	?	2.4%
CC1=C[C@H]2[C@]3(O)C(C=C(CO)C[C@]2(O)C1=O)[C@@H]1C(C)(C)[C@]1(O)[C@H](O)[C@H]3C (some centres undefined)	.	.	0.9	.	.
SMILES	Tau fluor counter	Tau ThT inhib	Coupling enz	USP1-UAF1 inh	Tau FP inhib
O=C1NC(=O)N(c2ccccc2F)C(=O)/C1=C/c1ccc(Sc2nc3ccccc3[nH]2)o1	-11.2%	12.6µM*	5.9	-16.3%	-22.1%
Cc1cccc(N=Cc2c(O)n(-c3ccccc3C)c(=O)[nH]c2=O)c1	-17.4%	-21.0%	0.5	-15.0%	-11.8%
CCN1C(=O)C(=Cc2ccc(C)s2)C(=O)N(CC)C1=S	-28.6%	14.1µM*	4.5	-25.5%	?
CNC(=O)Oc1ccc(-c2cn3cc(Cl)ccc3n2)cc1	-8.8%	1.1%	-12.7	-10.7%	-3.1%
O=C1NC(=O)N(c2ccccc2)C(=O)/C1=C/c1ccc(Sc2ccccc2)o1	-9.0%	?	2.3	-20.0%	-5.7%
COc1cc2[nH]c(=O)n(CCCCCC(=O)N3CCN(c4cccc(C(F)(F)F)c4)CC3)c(=O)c2cc1OC	?	?	.	-2.4%	-12.2%
O=[N+]([O-])c1ccc(-c2ccc(C=Nc3cccc4ccccc34)o2)cc1	-26.9%	15.8µM*	-11.4	?	-3.6%
COCCNC(=O)c1c(NC(=O)c2ccco2)n(Cc2ccccc2)c2nc3ccccc3nc12	?	14.1µM*	-33.2*	-19.5%	?
CN1C(=O)C(Cc2c[nH]c3ccccc23)C(=O)N(C)C1=O	-28.2%	22.4µM*	-15.0	.	?
CC1=C(O)C(=O)[C@H]2O[C@@H]2C1=O	?	2µM*	-10.4	.	3.98µM*
COc1ccc(C(=O)Nc2ccc(S(=O)(=O)N(Cc3ccccc3)c3ccccc3)cc2)cc1	?	?	.	-15.6%	15.8µM*
O=c1[nH]c(O)c(N=Nc2ccc(S(=O)(=O)N3CCOCC3)cc2)c(=O)[nH]1	-13.6%	?	-0.4	-29.8%	-3.8%
CCOC(=O)C1=C(CN2CCN(c3ccc(C)cc3C)CC2)NC(=O)NC1c1ccc(OC)cc1 (centres undefined)	-20.4%	?	.	-24.1%	5.5%
Cc1c(NC(=O)Nc2cccc(C(F)(F)F)c2)sc2nc3n(c(=O)c12)CCC(C)CC3 (centres undefined)	?	7.0%	.	-2.8%	12.7%
O=c1[nH]c(=S)n(C2CC2)c(O)c1/C=N/Nc1cccc2ccccc12	?	11.2µM*	-53.0*	-21.8%	?
CCC(C)n1c(O)c(/C=N/Nc2ccccc2)c(=O)[nH]c1=S (centres undefined)	?	17.8µM*	0.3	-15.5%	-8.4%
C=C(C)[C@]12C[C@@H](C)[C@@]34OC(Cc5ccccc5)(O[C@@H]1[C@@H]3C=C(COC(=O)Cc1cc(OC)c(O)cc1I)C[C@]1(O)C(=O)C(C)=C[C@@H]41)O2	?	-4.1%	-5.7	.	-8.3%
CCN(CC)c1ccc(N=Cc2c(O)n(-c3ccccc3C)c(=O)[nH]c2=O)cc1	-30.0%	20µM*	0.0	?	0.3%
CCC(Sc1ccccc1)C(=O)OC1CC2CCC(C1)N2C (centres undefined)	-3.5%	-4.0%	.	.	1.2%
O=C(N/N=C/c1c(O)n(Cc2ccccc2)c(=O)[nH]c1=O)c1ccccc1O	-5.3%	8.5%	6.9	?	?
O=C1C2CCN(CC2)[C@@H]1Cc1ccc2ccccc2c1O	-4.8%	4.1%	-42.8*	-10.3%	-2.1%
Nc1ccc2c(c1)Cc1cc([N+](=O)[O-])ccc1-2	?	3.16µM*	0.2	-8.6%	6.6%
Oc1ccc(/C=N/NP(=S)(c2ccccc2)c2ccccc2)cc1	12.6µM*[quencher]	?	-0.6	-13.2%	?
O=CC(Br)P(=O)(N1CCOCC1)N1CCOCC1 (centres undefined)	?	10µM*	2.0	-1.6%	25.1µM*
